# An excerpt weighted towards active compounds, which were near 11% of everything screened.
# HPGD inh = qHTS Assay for Inhibitors of HPGD (15-Hydroxyprostaglandin Dehydrogenase); actives 4.3% (n = 150,000); purified HPGD, NADH fluorescence kinetic, PGE2 substrate; Potency, µM, inactives show at the top dose activity change, negative = inhibition, hits mostly inhibitors; active = well fitted inhibition curve with a large enough effect, not every such curve was filed as active; inconclusive = small, poorly fitted or top-dose-only effect, or another doubt; inactive = no such curve, though single readings can be large or run the other way; note: potency is the fitted concentration of half-maximal effect; % is set by controls: 0 for no effect and ±100 for the full control effect
# Target sequence (P15428 whole entry, looked up): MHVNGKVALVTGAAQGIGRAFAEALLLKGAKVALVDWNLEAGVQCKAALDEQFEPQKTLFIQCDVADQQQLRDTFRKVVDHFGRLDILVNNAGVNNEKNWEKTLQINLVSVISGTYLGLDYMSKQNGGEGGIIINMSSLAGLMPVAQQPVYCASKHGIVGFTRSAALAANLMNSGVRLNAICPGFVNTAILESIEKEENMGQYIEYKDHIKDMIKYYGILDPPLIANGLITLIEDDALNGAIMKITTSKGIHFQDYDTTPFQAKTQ
#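 20 nM HPGD preincubated 15 min at room temperature with compound in 50 mM Tris-HCl pH 8, 0.01% Tween 20. Started with 1 mM NAD+ and 30 uM prostaglandin E2; NADH fluorescence (360/450 nm) read 5 times over 30-s intervals, last minus first.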
# ALDH1A1 inh = qHTS Assay for Inhibitors of Aldehyde Dehydrogenase 1 (ALDH1A1) | Purified ALDH1A1, NADH fluorescence, propionaldehyde substrate | Potency, µM (highest dose often 75.3 µM), for the others: at the top dose activity, negative = inhibition, actives largely listed as inhibitors | actives 7.3% (n = 220,000); active = well fitted inhibition curve with a large enough effect, not every such curve was filed as active; inconclusive = small, poorly fitted or top-dose-only effect, or another doubt; inactive = no such curve, though single readings can be large or run the other way;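 note: potency is the fitted concentration of half-maximal effect; plate controls were no enzyme wells and a reference inhibitor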
# HTT ATP protect = qHTS Multiplex Assay to Identify Dual Action Probes in a Cell Model of Huntington: Cytoprotection (ATP) | PC12 HTT-Q103 induced, cytoprotection, ATP luminescence, 40 h | Potency, µM (top dose mostly 56.4 µM), inactives show cytoprotection (ATP increase), most hits filed as activators | actives 0.14% (n = 230,000); note: potency is the fitted concentration of half-maximal effect; % of control where 0% means no effect; nearly all actives have a fitted effect of over 45% in size
#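 Stable PC12 Q103-GFP cells in serum-supplemented, phenol red-free DMEM; induction by tebufenozide at 100 nM final; compound dose series; cell viability quantified luminescently from ATP.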
# HttQ103 aggreg = qHTS Multiplex Assay to Identify Dual Action Probes in a Cell Model of Huntington: Aggregate Formation (GFP) | PC12 HttQ103-GFP aggregates, Acumen cytometry, 40 h | Potency, µM (doses to about 46.1 µM), inactives show at the highest dose activity change, negative = inhibition, usual class: inhibitors | actives 1.1% (n = 220,000) | AID 1688, 2009; note: potency is the fitted concentration of half-maximal effect; % is set by controls: 0 for no effect and ±100 for the full control effect; nearly all actives have a fitted effect of over 60% in size
#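 Compounds (qHTS titration) were added to PC12 cells expressing an ecdysone-driven HTT exon 1 Q103–GFP fusion after induction with 100 nM tebufenozide. Aggregate formation was measured as GFP objects in cell lysates.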
# PNC assembly inh = High Content Assay for Compounds that inhibit the Assembly of the Perinucleolar Compartment. actives 3.1% (n = 140,000). PC3M PTB-GFP, PNC prevalence imaging, 16 h; stronger effect = lower value. activity change (PNC), negative = inhibition, % at 10 µM. AID 2417, 2010;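 active = readout at or below -70, meaning at least 70% loss of cells showing the perinucleolar compartment, a nuclear body marking cancer cells; inconclusive = readout between -30 and a set limit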;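 note: plate controls were DMSO wells for no effect and camptothecin positive control wells for full effect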
#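 Compounds are pinned in duplicate onto adhered PC3M cells stably expressing GFP-tagged PTB and incubated 16 h at 37 C. Cells are then fixed, nuclei stained with Hoechst, and PNC-positive cells counted.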
# CBFb-RUNX1 inh = qHTS Assay for Compounds Blocking the Interaction Between CBF-beta and RUNX1 for the Treatment of Acute Myeloid Leukemia. Potency, µM (series often up to 59.8 µM), inactives show at the highest dose activity, negative = inhibition, most hits filed as inhibitors. AlphaScreen CBFb-His/RUNX1-biotin binding, biochemical. AID 1477, 2009. Runt-related transcription factor 1 (Homo sapiens) + Core-binding factor subunit beta …. 230,000 tested, under 10 active; note: % of control where 0% means no effect
#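 AlphaScreen binding: CBFb-His and RUNX1-biotin (30 nM each) preincubated 20 min, compound added for 15 min, then nickel and streptavidin beads for 90 min, all at room temperature. Disruption of the interaction by any mechanism counts as activity.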
# An asterisk follows results filed as active; ? = inconclusive; / = not tested or not shown; [ ] = another dose, or the depositor's remark. Unless noted, calls come from the whole dose curve; as a rule, active = well fitted curve in the direction sought with a large enough effect; inconclusive = small, poorly fitted or top-dose-only effect, or another doubt; inactive = no such curve, though single readings can be large; an effect the other way counts as inactive or inconclusive.
SMILES,HPGD inh,ALDH1A1 inh,HTT ATP protect,HttQ103 aggreg,PNC assembly inh,CBFb-RUNX1 inh
CC(=O)Nc1nonc1-c1nc2ccccc2n1Cc1nnc(C)o1,?,?,-2.6%,14.6%,-87.3*,6.1%
CCOC(=O)c1sc(=S)n(-c2ccccc2OC)c1N,?,3.16µM*,21.1%[10 µM],2.0%,34.5,19.7%
O=C(COc1cccnc1[N+](=O)[O-])N1CCN(S(=O)(=O)c2ccc3ccccc3c2)CC1,-21.9%,15.8µM*,40.3%[10 µM],4.6%,?,-7.3%
O=C(/C=C/c1cn(CC(O)CN2CCCCC2)c2ccccc12)c1cccs1 (centres undefined),-18.6%,14.1µM*,-17.2%[10 µM],-7.7%,?,3.2%
Cc1ccc(Nc2nc(=O)c3cccnc3s2)cc1,-28.8%,-0.3%,-58.6%[0.074 µM],13.1%,22.7,0.6%
O=C(NCC1CCCO1)C(c1cccs1)N(Cc1cccs1)C(=O)Cn1nnc(-c2cccs2)n1 (centres undefined),-13.2%,8.91µM*,9.5%[10 µM],25.4%,88.0,3.3%
O=C(O)c1ccc(CO)o1,-4.5%,12.7%,-1.6%,/,/,-6.9%[21.7 µM]
CCOC(=O)c1c(NC(=S)NC(C)=O)sc(C)c1C,-4.6%,2.3%,9.6%[10 µM],4.4%,7.0,2.8%
C#CCOCCOCCOCCNc1nc(N2CCN(C(=O)Cn3cc(CCCN=C(N)N)nn3)CC2)nc(N2CCN(C(=O)[C@H]([C@@H](C)CC)n3cc(CCCN=C(N)N)nn3)CC2)n1,-1.7%,14.0%,/,-9.8%,28.6,2.4%[2.36 µM]
COc1ccc(CCNC(=O)CC(c2ccccc2)c2cccc(C)c2O)cc1OC (centres undefined),/,1.2%,4.0%,-3.3%,/,-8.0%
CC(=O)Nc1nc(C)c(-c2csc(Nc3ccc(O)cc3)n2)s1,-28.0%,25.1µM*,-58.1%[10 µM],?,-16.6,-27.5%
CCCc1nc2c(sc3nc4c(cc32)COC(C)(C)C4)c(=O)n1Cc1ccco1,?,0.891µM*,-22.3%,-7.9%,?,-2.6%
CCC(C(=O)NCc1ccncc1)c1ccccc1 (centres undefined),/,3.4%,9.8%[10 µM],7.1%[9.22 µM],/,13.5%
CCN(CC)S(=O)(=O)c1ccc(C2=NOC3(C2)N(C)c2ccccc2C3(C)C)cc1 (centres undefined),-17.1%,?,/,-0.5%,-106.3*,3.7%
Nc1nc(SCC(=O)c2ccc([N+](=O)[O-])cc2)n[nH]1,/,3.3%,-0.7%,?,/,-3.0%
COc1cc(NC(=S)Nc2ccccn2)cc(OC)c1,-11.8%,-2.0%,16.4%[10 µM],19.3%,-2.3,-0.7%
CC(=O)NC(Cc1ccc(F)cc1)C(=O)NC1CCN(c2nnnn2-c2ccccc2)CC1 (centres undefined),-13.1%,1µM*,4.8%,-1.2%,-1.2,2.8%
O=C(c1cnccn1)N1CCC2(CC1)CCN(C(c1ccccc1)c1ccccc1)CC2,-3.2%,-1.0%,?,/,/,/
O=C(NCCCN1CCN(CCCNC(=O)c2ccccc2F)CC1)c1ccccc1F,-4.2%,-4.1%,33.6%,-1.4%,46.3,0.1%
Cc1cccc(C(=O)NNC(=O)c2cccc(C)c2)c1,-0.6%,0.5%,/,0.4%,2.4,0.1%
Cc1cc(C)nc(SCC(=O)NN)n1,/,10µM*,-14.7%[10 µM],-18.7%[9.22 µM],/,-14.6%
COC(=O)C(NC(C)=O)(Nc1ccc(Br)cn1)C(F)(F)F (centres undefined),-4.8%,7.08µM*,-20.7%,-5.9%[9.22 µM],13.0,0.3%
O=S(=O)(c1cccc(Cl)c1Cl)N1CCCCC1,-8.2%,-1.8%,-20.7%[0.074 µM],19.1%,9.8,9.2%
CCOc1cc(C2C3=C(CCCC3=O)NC3=C2C(=O)CCC3)cc(Cl)c1O,-13.7%,-2.0%,21.1%[10 µM],24.5%,14.3,0.5%
